Compounds with a hit are over-represented: about 9.5% of the library has one in this group of screens.
NPSR antag: neuropeptide S receptor (human) antagonism, cAMP. Q6W5P4. CHO-NPSR cells, cAMP TR-FRET, antagonist mode. Potency, µM (titrated, usually from 38.3 µM), inactives show at the highest dose activity change, negative = inhibition, most hits filed as inhibitors. hit rate 1% among 220,000. AID 1461; further: nearly all actives have a fitted effect of over 50% in size
ALDH1A1 inh: ALDH1A1 (human) enzyme inhibition. hit rate 7.3% among 220,000. Potency, µM (top dose mostly 75.3 µM), without a hit: at the top dose activity, negative = inhibition, usual class: inhibitors. Purified ALDH1A1, NADH fluorescence, propionaldehyde substrate; active means well fitted inhibition curve with a large enough effect, not every such curve was filed as active; inconclusive means small, poorly fitted or top-dose-only effect, or another doubt; inactive means no such curve, though single readings can be large or run the other way;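 further: plate controls were no enzyme wells and a reference inhibitor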
Target sequence (P00352 whole entry, looked up): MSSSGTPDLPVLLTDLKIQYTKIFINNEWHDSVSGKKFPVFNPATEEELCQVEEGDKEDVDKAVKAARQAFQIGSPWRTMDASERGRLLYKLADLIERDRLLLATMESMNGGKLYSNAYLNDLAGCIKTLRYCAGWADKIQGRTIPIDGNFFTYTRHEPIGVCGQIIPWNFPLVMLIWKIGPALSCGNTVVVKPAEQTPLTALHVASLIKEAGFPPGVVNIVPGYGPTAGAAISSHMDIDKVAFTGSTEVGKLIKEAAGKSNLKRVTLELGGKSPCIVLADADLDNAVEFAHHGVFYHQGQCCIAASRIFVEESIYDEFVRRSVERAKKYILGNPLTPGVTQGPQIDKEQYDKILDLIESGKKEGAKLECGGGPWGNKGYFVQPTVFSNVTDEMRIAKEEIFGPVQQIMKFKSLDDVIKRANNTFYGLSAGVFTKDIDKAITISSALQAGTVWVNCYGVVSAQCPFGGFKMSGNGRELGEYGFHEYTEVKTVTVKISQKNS
Tau fibril FP: blocks human tau fibril formation measured by polarization; K18 P301L tau heparin fibrillization, Alexa594 FP, 6 h; Potency, µM (series often up to 57.7 µM), inactives show at the top dose activity, negative = inhibition, hits mostly inhibitors; hit rate 0.39% among 280,000; AID 1468; further: nearly all actives have a fitted effect of over 55% in size
Target sequence (P10636 561-689 P618L limits assumed): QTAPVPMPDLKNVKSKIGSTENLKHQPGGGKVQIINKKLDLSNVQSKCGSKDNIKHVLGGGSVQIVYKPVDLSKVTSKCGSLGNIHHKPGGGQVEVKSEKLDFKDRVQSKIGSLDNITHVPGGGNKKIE
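Read-out: fluorescence polarization of Alexa 594-labeled tau (0.24 uM), 555 nm excitation, 632 nm emission. Mixtures held 15 uM unlabeled K18 P301L, compound and 20 uM heparin, pH 7 acetate buffer, incubated 6 hr at 37 C.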
HPGD block: blocks human HPGD enzyme activity | purified HPGD, NADH fluorescence kinetic, PGE2 substrate | Potency, µM, for inactives: top-dose activity change, negative = inhibition, most hits filed as inhibitors | hit rate 4.3% among 150,000; active means well fitted inhibition curve with a large enough effect, not every such curve was filed as active; inconclusive means small, poorly fitted or top-dose-only effect, or another doubt; inactive means no such curve, though single readings can be large or run the other way
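20 nM HPGD preincubated 15 min at room temperature with compound in 50 mM Tris-HCl pH 8, 0.01% Tween 20. Started with 1 mM NAD+ and 30 uM prostaglandin E2; NADH fluorescence (360/450 nm) read 5 times over 30-s intervals, last minus first.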
Tau ThT inhib: inhibitors of human tau fibril formation, thioflavin T binding. recombinant tau K18 P301L, heparin-induced fibrillization, ThT fluorescence. Potency, µM (highest dose often 57.4 µM), without a hit: top-dose activity, negative = inhibition, actives largely listed as inhibitors. hit rate 2.1% among 270,000. AID 1460; further: nearly all actives have a fitted effect of over 55% in size
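Fibril formation assay: tau K18 P301L at 15 uM with trace Alexa 594 label, heparin inducer 20 uM, pH 7 sodium acetate buffer, 37 C for 6 hr; endpoint ThT signal.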
Tau fluor counter: counter-screen for tau fibril formation inhibitors; tau K18 P301L Alexa594 fluorescence, heparin fibrillization; Potency, µM (doses to about 57.7 µM), inactives show at the highest dose activity change, negative = decrease; hit rate 0.93% among 280,000; AID 1463; further: nearly all actives have a fitted effect of over 55% in size
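Human tau K18 P301L (15 uM unlabeled, 0.24 uM Alexa 594-labeled) in 100 mM sodium acetate pH 7 with 20 uM heparin, 6 hr at 37 C. ThT 30 uM added, 1 hr ambient; Alexa 594 FP and total fluorescence read at 555/632 nm.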
* marks the source's active call; other numbers are inactive results; ? = inconclusive; / = no result given; [ ] = another dose, or the depositor's remark. Unless noted, the call rests on the fitted dose curve; in most records, active means well fitted curve in the direction sought with a large enough effect; inconclusive means small, poorly fitted or top-dose-only effect, or another doubt; inactive means no such curve, though single readings can be large; an effect the other way counts as inactive or inconclusive. Unless noted, on the % scale 0 is the no-effect control and ±100 the full control effect; potency means the concentration at half of the fitted maximal effect.

SMILES	NPSR antag	ALDH1A1 inh	Tau fibril FP	HPGD block	Tau ThT inhib	Tau fluor counter
CC(C)Nc1nc(Cl)nc(N(C#N)CN2C(=O)c3ccccc3S2(=O)=O)n1	50.0%	22.4µM*	?	/	?	-25.0%
CC(=O)c1ccc(N2CCN(CC(=O)Nc3ccc(N4CCOCC4)cc3)CC2)cc1	6.3%	4.1%	1.2%	/	-16.3%	-12.2%
CCc1oc2ccccc2c1C(=O)CCN1CCCCC1	-7.3%[46.1 µM]	0.112µM*	?	28.2µM*	-12.3%	9.7%
CCC1CCCCN1C(=O)CSc1nnc(-c2ccc3c(c2)OCCO3)o1 (stereo not given)	-4.2%[46.1 µM]	?	1.6%	?	-4.2%	-7.4%
C/C(=N/OCC(=O)NCCCCCCNC(=O)CO/N=C(/C)c1cccs1)c1cccs1	-3.0%	49.0%	3.4%	-14.9%	17.2%	14.3%
COc1ccc(CN(C)C2CCCCC2)cc1	-8.1%[46.1 µM]	-0.5%	-4.1%	-10.8%	3.9%	-6.8%
CCOC(=O)Cn1nnnc1CN(Cc1cccs1)Cc1cc2cc(C)ccc2[nH]c1=O	-30.0%[46.1 µM]	15.8µM*	-7.3%	-2.9%	-11.9%	-18.8%
Cc1ccc(C)c(CN2C(=O)c3ccccc3S(=O)c3ccc(C(=O)NCc4ccco4)cc32)c1 (stereo not given)	/	/	-2.8%	/	0.1%	-18.5%
O=C(COC(=O)c1cccc(C(F)(F)F)c1)NCc1ccc(Cl)cc1	14.3%	16.8%	0.4%	14.1µM*	-2.2%	2.0%
CCOC(=O)c1ccc(N/N=C/c2cc(Br)cc([N+](=O)[O-])c2O)cc1	-15.2%	-15.6%	-6.0%	/	0.447µM*	0.708µM*[quencher]
O=C(NC(=S)Nc1ccc2c(c1)OCCO2)c1ccco1	7.3%	/	-3.6%	/	/	-5.1%
Cc1ccsc1C(=O)OCc1csc(-c2ccccc2)n1	-26.5%[46.1 µM]	-1.7%	-2.0%	-10.5%	-17.6%	-14.6%
CC(=O)c1cccc(NC(=O)CSc2nc(=O)n(Cc3ccco3)c3c2CCC3)c1	/	/	?	/	1.7%	3.9%
CCN(CC)S(=O)(=O)c1cccc(C(=O)OCC(=O)Nc2ccc3c(c2)c2ccccc2n3CC)c1	9.1%	22.4µM*	?	-25.8%	-16.1%	?
COc1ccc(Nc2ncc(C(=O)Nc3cc(Cl)c(OC)cc3OC)c3ccccc23)cc1	/	/	?	/	-20.5%	?
Cc1nn(C)c(C)c1/C=C1/SC(=S)NC1=O	-28.3%[46.1 µM]	?	-3.0%	-28.6%	-14.0%	-5.0%
O=C(CSc1nnnn1Cc1ccccc1)Nc1ccc2c(c1)OCCO2	-12.2%[46.1 µM]	8.91µM*	0.8%	-14.0%	-10.7%	-17.1%
COc1ccc(NC(=O)N(CCC(C)C)C(C)c2ccccn2)c(OC)c1 (stereo not given)	-17.0%[46.1 µM]	14.1µM*	4.7%	-16.7%	?	-9.9%
Cc1ccsc1C1C2=C(CC(C)(C)CC2=O)Nc2ncnn21 (stereo not given)	-13.1%[46.1 µM]	11.2µM*	1.8%	?	-17.9%	-4.2%
N#CCC(=O)Nc1ccc(C(=O)OCC(=O)Nc2ccccc2Sc2ccccc2)cc1	-30.5%	8.3%	28.2µM*	/	-14.8%	?
Cc1cc(C)cc(NC(=O)CSc2ccc(-c3ccco3)nn2)c1	-4.2%[46.1 µM]	7.08µM*	-10.4%	?	?	-26.6%
OCc1nc2ccccc2n1/N=C/c1cccs1	-2.5%	/	2.0%	/	-2.9%	-5.5%
NC1=NC(=O)/C(=C/c2cn(CCC(=O)O)nc2-c2ccc(Cl)cc2)S1	6.4%	25.1%	6.3%	12.6µM*	-10.3%	-0.5%
CCc1ccc(NC(=O)C2CCN(C(=O)N3CC(CC)Oc4ccccc43)CC2)cc1 (stereo not given)	/	/	?	/	?	15.8µM*[quencher]
O=C(NCc1cccnc1)c1nn(-c2ccccc2F)nc1CO	/	/	-2.8%	/	1.8%	-1.8%
SMILES	NPSR antag	ALDH1A1 inh	Tau fibril FP	HPGD block	Tau ThT inhib	Tau fluor counter
CCOC(=O)c1cnc2ccc(Cl)cc2c1Nc1ccc(N2CCOCC2)cc1	/	/	-12.1%	/	15.8µM*	?
COc1ccc(Nc2ncc(C(=O)Nc3cccc(Cl)c3)c3ccccc23)cc1	/	/	9.2%	/	?	8.91µM*[quencher]
CC(C)CCNC(=O)C12CN(Cc3ccccc3)CC1C(c1ccc([N+](=O)[O-])cc1)=NO2 (stereo not given)	?	2.82µM*	-0.9%	-21.6%	-9.3%	-21.0%
Cc1ccc(OCC(=O)NNC(=O)C(=O)N2CCCC2)c(C)c1	7.5%	1.8%	-1.9%	-2.9%	-5.1%	1.1%
CCOC(=O)CSc1nnc(CNc2cccc(Cl)c2)n1-c1ccccc1	-8.9%[46.1 µM]	?	-0.5%	3.1%	-3.4%	-6.7%
O=C(O)COc1ccc(C(=O)Cc2ccc3c(c2)OCCCO3)c(O)c1	?	22.4µM*	-2.1%	?	4.2%	-1.4%
O=S(=O)(Cc1ccccc1)NCC1CCCN(Cc2cccc3nonc23)C1 (stereo not given)	-4.2%	10µM*	-2.6%	/	-7.0%	-10.9%
NC(=O)c1c(NC(=O)c2cnccn2)sc2c1CCCC2	-1.6%	20µM*	0.3%	/	?	-1.1%
COc1cccc2c1[C@H](CO)N1[C@H](C#N)[C@@H]3C[C@H](C(=O)O)[C@@H]([C@@H]1C2)N3C	/	6.2%[13.5 µM]	/	-1.7%	/	/
O=C(N/N=C/c1cc(Br)ccc1O)c1ccncc1	7.7%	/	?	/	-9.2%	-8.6%
COc1ccc(C(=O)/C=C/Nc2ccc([N+](=O)[O-])cc2)cc1	-1.5%	39.8µM*	-2.2%	-19.5%	?	-10.9%
CCC(=O)N=c1n(C)c2ccccc2n1CCOc1ccccc1	12.6%	5.01µM*	-2.3%	-6.7%	-0.6%	5.0%
COC(=O)c1ccccc1NC(=O)CSc1nccn1C	-5.1%[46.1 µM]	-10.2%	-8.8%	-10.9%	6.5%	-8.4%
CC(C)CC(=O)N1CCN(Cc2cccc(F)c2)CC1	-8.4%[46.1 µM]	-3.2%	2.0%	-15.3%	-4.2%	-0.1%
CCOc1ccc(NC(=O)Cn2nnc3c(cnn3-c3ccc(F)cc3)c2=O)cc1	1.0%	7.94µM*	-1.0%	/	-12.1%	-17.7%
COC(=O)C(Sc1nc(C)cc(C)c1C#N)c1ccccc1 (stereo not given)	?	5.2%	-1.6%	-6.1%	-5.4%	-13.0%
O=C1/C(=C/c2ccc([N+](=O)[O-])cc2)C=C(c2ccccc2)N1c1ccccc1	-19.5%[46.1 µM]	-1.9%	-2.3%	/	-10.9%	-11.5%
COc1ccc(OCC2Cc3c(-c4ccccc4)nc4c(c3CO2)CN(CCOc2ccccc2)CC4)cc1 (stereo not given)	/	-7.8%[13.5 µM]	4.1%[11.6 µM]	/	-4.3%[11.5 µM]	-2.8%[11.6 µM]
COc1ccc2c(c1)OC/C(=C\c1ccc(OC)c(O)c1)C2=O	/	5.62µM*	-4.7%	11.2µM*	4.47µM*	?
CNc1oc(-c2ccc(C)cc2)nc1P(=O)(c1ccccc1)c1ccccc1	12.6µM*	?	12.3%	-25.0%	?	-18.9%
COc1ccc(-n2cnnc2SCc2ncc(-c3ccccc3)o2)cc1	-12.1%[46.1 µM]	-2.3%	-2.8%	-10.4%	-5.6%	-1.2%
O=C(O)Cc1cccc(OCCCN(Cc2cccc(C(F)(F)F)c2Cl)CC(c2ccccc2)c2ccccc2)c1	/	?	?	-18.5%	?	-7.4%

Screening results as filed in PubChem BioAssay.
